Assay results from PubChem BioAssay (Tox21).
Inconclusive results are not listed. A number with no mark means an inactive call. Calls of active or inactive are those of the source. The call rests on the fitted dose curve.

What follows are compounds tested against Acetylcholinesterase (Homo sapiens) (UniProt P22303) (assay: Acetylcholinesterase (AChE) small molecule antagonists: fluorescence cell-based qHTS assay (AID 1347398; further: nearly all actives have a fitted effect of over 50% in size)). Conditions: SH-SY5Y cells; Potency: AChE activity; outcome: AChE activity; series mostly up to 115 µM; activity change, negative = inhibition: at the top concentration.
Procedure, shortened: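 Fluorimetric cell-based assay: intact SH-SY5Y cells, 30 min compound preincubation at 37 C, acetylthiocholine substrate with thiol probe Thiolite Green, 40 min RT development, fluorescence 490/520 nm.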
On the % scale 0 is the no-effect control and ±100 the full control effect.

Sequence of Acetylcholinesterase (Homo sapiens) (P22303 whole entry, looked up): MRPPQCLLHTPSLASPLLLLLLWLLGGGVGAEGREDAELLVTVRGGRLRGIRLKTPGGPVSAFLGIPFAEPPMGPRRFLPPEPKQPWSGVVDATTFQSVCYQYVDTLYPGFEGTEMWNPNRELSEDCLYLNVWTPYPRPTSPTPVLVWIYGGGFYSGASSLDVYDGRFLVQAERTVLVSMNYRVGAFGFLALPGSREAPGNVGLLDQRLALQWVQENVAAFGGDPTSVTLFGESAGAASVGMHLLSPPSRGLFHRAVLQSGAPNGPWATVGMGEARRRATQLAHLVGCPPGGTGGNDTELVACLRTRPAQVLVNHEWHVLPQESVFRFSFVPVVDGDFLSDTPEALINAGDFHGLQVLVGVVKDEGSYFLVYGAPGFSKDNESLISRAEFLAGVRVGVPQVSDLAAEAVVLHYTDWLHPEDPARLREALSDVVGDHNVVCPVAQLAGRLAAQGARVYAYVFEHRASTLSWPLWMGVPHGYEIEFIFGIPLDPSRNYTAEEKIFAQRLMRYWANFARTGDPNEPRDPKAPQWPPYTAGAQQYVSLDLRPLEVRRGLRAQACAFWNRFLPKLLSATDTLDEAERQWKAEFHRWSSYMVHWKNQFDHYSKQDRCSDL

In order of falling “activity change, negative = inhibition” value:
1. CCC(=O)c1c(O)cc(O)cc1O  9.35% [at 53.7 µM]
2. Cc1c(Cn2ccnc2)c2ccccc2n1CCC(=O)O  6.32% [at 53.7 µM]
3. O=C(O)CNC(=O)c1ccccc1  5.65% [at 53.7 µM]
4. N[C@H]1CN(c2c(F)cc3c(=O)c(C(=O)O)cn(C4C[C@H]4F)c3c2Cl)CC12CC2 (some centres undefined)  3.57% [at 53.7 µM]
5. OCC(O)CN1CCN(c2ccccc2)CC1 (centres undefined)  2.27% [at 53.7 µM]
6. CC(=O)OCC=C(C)C  1.27% [at 53.7 µM]
7. C1COC(NC(C2CC2)C2CC2)=N1  0.349% [at 53.7 µM]
8. FC(F)(F)C(F)(F)C(F)(F)C(F)(F)CCI  0.211% [at 53.7 µM]
9. COC(=O)c1nc(Cl)c(Cl)nc1N  -1.76% [at 53.7 µM]
10. CCCCCCC(CCCCCCCCCCC(=O)OCC(COC(C)=O)OC(C)=O)OC(C)=O (centres undefined)  -2.61% [at 53.7 µM]
11. COCCc1ccc(OCC2CO2)cc1 (centres undefined)  -5.62% [at 53.7 µM]
12. COc1cc(C)c(Cc2cnc(N)nc2N)cc1OC  -13.3% [at 53.7 µM]
13. CCN(CCCc1ccccc1)CCCc1ccccc1  -18.9% [at 53.7 µM]
14. CN1CCN(CCCN2c3ccccc3Sc3ccc(Cl)cc32)CC1  -20.4% [at 53.7 µM]

For `NC(=O)c1ncn([C@@H]2O[C@H](CO)[C@@H](O)[C@H]2O)n1`, the Potency was “inactive”.
With `CN1C(=O)CC[C@H]1c1cccnc1` the Potency was “inactive”.
With `CC(c1cc2ccccc2s1)N(O)C(N)=O` (centres undefined) the Potency was “inactive”.
For `O=C=Nc1ccc(Cc2ccc(N=C=O)cc2)cc1`, the Potency was “inactive”.
With `O=C1C(N(CO)C(=O)NCO)N(CO)C(=O)N1CO` (centres undefined) the Potency was “inactive”.
For `O=C(O)c1ccccc1C(c1ccc(O)cc1)c1ccc(O)cc1`, the Potency was “inactive”.
With `CC(C)(C#N)c1cc(Cn2cncn2)cc(C(C)(C)C#N)c1` the Potency was “inactive”.
With `CC(=O)CCC=C(C)C` the Potency was “inactive”.
For `O=[N+]([O-])c1ccccc1C(F)(F)F`, the Potency was “inactive”.
With `COc1ccc(Nc2ccccc2)c(C)c1` the Potency was “inactive”.

In order of rising “activity change, negative = inhibition” value:
1. O=C(Nc1ccccc1)c1cc([N+](=O)[O-])ccc1Cl  -16.3%
2. CC(=O)/C(C)=C/C1C(C)=CCCC1(C)C (centres undefined)  -6.52%
3. CCSC(=O)N(CC)CC  -5.9%
4. Cl[Si](Cl)(c1ccccc1)c1ccccc1  -4.66%
5. COc1nc(N)nc2nc[nH]c12  -3.57%
6. CC(CC=O)CCCC(C)(C)O (centres undefined)  -0.648%
7. CCCC(=O)OCC(COC(=O)CCC)OC(=O)CCC  -0.505%
8. Nc1ccc(Oc2ccc(Cl)cc2)cc1  -0.208%
9. CC1=NN(c2cc(Cl)c(S(=O)(=O)O)cc2Cl)C(=O)C1N=Nc1ccc(S(=O)(=O)O)cc1 (centres undefined)  -0.172%
10. C=CC(=O)CCCCC  0.0383%
11. CC(C)c1ccc(O)c(C(C)C)c1  1.1%
12. O=Cc1ccccc1[N+](=O)[O-]  2.19%
13. CC(CO)Oc1ccccc1 (centres undefined)  2.42%
14. Nc1ccn([C@@H]2O[C@H](CO)[C@@H](O)C2O)c(=O)n1 (some centres undefined)  3.72%
15. CCc1c(C(=O)NN2CCCCC2)nn(-c2ccc(Cl)cc2Cl)c1-c1ccc(Br)cc1  5.1%
